Values joined by “and” are separate entries in the source; they are usually repeats but may differ in a detail not shown here. Equal values may be shown once. The campaign covered roughly 5,500 compounds. About 2,000 (36%) were called active. Roughly 18% stayed inconclusive and do not appear here. Rule as the data show it: active = normalized growth mostly below about 0.91 (no sharp cut-off); inconclusive = no clear call, values can overlap the other calls; inactive = mostly above about 0.92. The list shows a part of the results.
Assay: chemical genetic growth profiling, strain panel (AID 1159580);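 also: tested at 20 µM; growth read once vehicle control cultures reached saturation at 30 °C; 1 = growth at the plate median or of vehicle wells; lower values mean less growth of the strain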
Conditions: S. cerevisiae deletion strains, growth OD

Measured: normalized growth

Nc1ccn(C2O[C@H](CO)[C@@H](O)[C@H]2O)c(=O)n1 (some centres undefined)
inactive: locus YAL021C, strain ccr4, stronger effect = lower value 0.985 | locus YAL026C, strain drs2, stronger effect = lower value 0.983 | locus YAL030W, strain snc1, stronger effect = lower value 0.982 | locus YBL061C, strain skt5, stronger effect = lower value 0.996 | locus YBR009C, strain hhf1, stronger effect = lower value 0.997 | locus YBR021W, strain FUR4, stronger effect = lower value 1.02 | locus YBR023C, strain chs3, stronger effect = lower value 1 | locus YBR171W, strain sec66, stronger effect = lower value 0.991 | locus YBR229C, strain ROT2, stronger effect = lower value 0.997 | locus YBR231C, strain swc5, stronger effect = lower value 0.987 | locus YBR279W, strain paf1, stronger effect = lower value 0.995 | locus YCL011C, strain gbp2, stronger effect = lower value 0.991 | locus YCL016C, strain dcc1, stronger effect = lower value 1 | locus YCL029C, strain bik1, stronger effect = lower value 1.01 | locus YCL061C, strain MRC1, stronger effect = lower value 0.992 | locus YCL069W, strain vba3, stronger effect = lower value 0.992 | locus YCR088W, strain abp1, stronger effect = lower value 0.985 | locus YDL005C, strain med2, stronger effect = lower value 0.983 | locus YDL035C, strain GPR1, stronger effect = lower value 1.01 | locus YDL040C, strain nat1, stronger effect = lower value 0.987 | locus YDL074C, strain BRE1, stronger effect = lower value 1.03 | locus YDL101C, strain DUN1, stronger effect = lower value 1.02 | locus YDL185W, strain tfp1, stronger effect = lower value 1.03 | locus YDL192W, strain arf1, stronger effect = lower value 1.01 | locus YDR001C, strain nth1, stronger effect = lower value 0.977 | locus YDR069C, strain doa4, stronger effect = lower value 0.992 | locus YDR101C, strain arx1, stronger effect = lower value 1.03 | locus YDR137W, strain rgp1, stronger effect = lower value 0.982 | locus YDR150W, strain NUM1, stronger effect = lower value 0.962 | locus YDR159W, strain sac3, stronger effect = lower value 0.982 | locus YDR162C, strain NBP2, stronger effect = lower value 1 | locus YDR195W, strain ref2 0.974 | locus YDR297W, strain sur2, stronger effect = lower value 0.982 | locus YDR318W, strain mcm21, stronger effect = lower value 0.998 | locus YDR334W, strain swr1, stronger effect = lower value 0.981 | locus YDR335W, strain msn5, stronger effect = lower value 0.982 | locus YDR388W, stronger effect = lower value 1 | locus YDR392W, strain spt3, stronger effect = lower value 0.995 | locus YDR502C, strain sam2, stronger effect = lower value 1.01 | locus YEL003W, strain gim4, stronger effect = lower value 0.99 | locus YEL037C, strain rad23, stronger effect = lower value 0.991 | locus YEL061C, strain CIN8 (second series), stronger effect = lower value 0.983 | locus YEL061C, strain CIN8, stronger effect = lower value 1.01 | locus YER015W, strain faa2, stronger effect = lower value 1.01 | locus YER016W, strain bim1, stronger effect = lower value 0.987 | locus YER110C, stronger effect = lower value 1.01 | locus YER111C, strain swi4, stronger effect = lower value 0.982 | locus YER155C, strain BEM2 (second series), stronger effect = lower value 0.975 | locus YER155C, strain BEM2, stronger effect = lower value 1 | locus YER167W, strain BCK2, stronger effect = lower value 0.987 | locus YFR010W, strain ubp6, stronger effect = lower value 0.972 | locus YGL078C, strain dbp3, stronger effect = lower value 1.01 | locus YGL086W, strain mad1, stronger effect = lower value 1.03 | locus YGL167C, strain pmr1, stronger effect = lower value 0.997 | locus YGL173C, strain kem1, stronger effect = lower value 0.995 | locus YGL227W, strain vid30, stronger effect = lower value 0.993 | locus YGL240W, strain doc1, stronger effect = lower value 1.01 | locus YGL248W, strain PDE1, stronger effect = lower value 0.991 | locus YGL253W, strain hxk2, stronger effect = lower value 0.996 | locus YGR078C, strain PAC10, stronger effect = lower value 1.02 | locus YGR135W, strain pre9, stronger effect = lower value 1 | locus YGR252W, strain gcn5, stronger effect = lower value 0.993 | locus YHR013C, strain ard1, stronger effect = lower value 1.01 | locus YHR027C, strain rpn1, stronger effect = lower value 0.989 | locus YHR030C, strain SLT2, stronger effect = lower value 1.01 and 1 | locus YHR079C, strain IRE1 (second series), stronger effect = lower value 1 | locus YHR079C, strain IRE1, stronger effect = lower value 0.995 | locus YHR094C, strain hxt1, stronger effect = lower value 1.01 | locus YHR129C, strain ARP1, stronger effect = lower value 1.01 | locus YHR142W, strain chs7, stronger effect = lower value 0.999 | locus YHR200W, strain rpn10, stronger effect = lower value 1.02 | locus YIL066C, strain RNR3, stronger effect = lower value 0.995 | locus YIL073C, strain SPO22, stronger effect = lower value 1.02 | locus YIL125W, strain kgd1, stronger effect = lower value 1.01 | locus YIR030C, strain dcg1, stronger effect = lower value 1.01 | locus YJL092W, strain hpr5, stronger effect = lower value 0.988 | locus YJL095W, strain BCK1 (second series), stronger effect = lower value 0.995 | locus YJL095W, strain BCK1, stronger effect = lower value 1.06 and 1 | locus YJL115W, strain asf1, stronger effect = lower value 0.975 | locus YJL129C, strain trk1, stronger effect = lower value 0.995 | locus YJL134W, strain LCB3, stronger effect = lower value 0.999 | locus YJL154C, strain vps35, stronger effect = lower value 0.978 | locus YJL164C, strain tpk1, stronger effect = lower value 1 | locus YJL166W, strain qcr8, stronger effect = lower value 0.999 | locus YJL168C, strain set2, stronger effect = lower value 0.999 | locus YJL187C, strain SWE1 (second series), stronger effect = lower value 1.04 | locus YJL187C, strain SWE1, stronger effect = lower value 0.987 | locus YJR043C, strain POL32, stronger effect = lower value 1 | locus YJR066W, strain TOR1, stronger effect = lower value 0.909
